Rows were chosen to be rich in hits. Some 4% of all compounds tested hit in one or more screens of this group.
FGF22 binding = FGF22 (human) thermal shift binding; 340,000 tested, 1.5% active; activity (Tm shift, normalised), % at 9.99 µM; recombinant FGF22 thermal shift, SYPRO orange fluorescence; percent of sucrose octasulfate shift, DMSO zero; Q9HCT0;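 active = mean Tm shift, scaled 0 neutral to 100 positive control, at about 1.3% or above, every replicate too, limit read from the data; inconclusive = no clear call, values can overlap the other calls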
MLL AF4-AF9 inh = MLL-AF4/AF9 protein interaction inhibition; P42568; AlphaScreen, biotin-AF4 peptide binding to FLAG-AF9; inhibition, % at 10 µM; 350,000 tested, 0.47% active;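 active = every replicate reaching a set inhibition limit, whatever the replicate mean, cut at about 25% in these data; inconclusive = mean inhibition reaches that limit but some replicates miss it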
DENV2 CPE = inhibitors of DENV2 cytopathic effect | DENV2-infected cells, cytopathic effect rescue, plate reader | CPE inhibition, % at 9.99 µM | 350,000 tested, 1.7% active | AID 651640; in the data active = CPE inhibition above about 20%, passing the limit was not always enough; inconclusive = no clear call, values can overlap the other calls; tested in BHK-21 cells
ERAP1 inh = blocks human ERAP1 aminopeptidase activity. Q9NZ08. recombinant ERAP1, Leu-AMC fluorescence, 60 min. inhibition, % at 10.7 µM. 340,000 tested, 0.15% active;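 active = mean replicate inhibition of at least 30%, or all replicates individually reaching that 30% level; inactive = mean below 30% and not every replicate reaching it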
Target sequence (Q9NZ08 whole entry, looked up): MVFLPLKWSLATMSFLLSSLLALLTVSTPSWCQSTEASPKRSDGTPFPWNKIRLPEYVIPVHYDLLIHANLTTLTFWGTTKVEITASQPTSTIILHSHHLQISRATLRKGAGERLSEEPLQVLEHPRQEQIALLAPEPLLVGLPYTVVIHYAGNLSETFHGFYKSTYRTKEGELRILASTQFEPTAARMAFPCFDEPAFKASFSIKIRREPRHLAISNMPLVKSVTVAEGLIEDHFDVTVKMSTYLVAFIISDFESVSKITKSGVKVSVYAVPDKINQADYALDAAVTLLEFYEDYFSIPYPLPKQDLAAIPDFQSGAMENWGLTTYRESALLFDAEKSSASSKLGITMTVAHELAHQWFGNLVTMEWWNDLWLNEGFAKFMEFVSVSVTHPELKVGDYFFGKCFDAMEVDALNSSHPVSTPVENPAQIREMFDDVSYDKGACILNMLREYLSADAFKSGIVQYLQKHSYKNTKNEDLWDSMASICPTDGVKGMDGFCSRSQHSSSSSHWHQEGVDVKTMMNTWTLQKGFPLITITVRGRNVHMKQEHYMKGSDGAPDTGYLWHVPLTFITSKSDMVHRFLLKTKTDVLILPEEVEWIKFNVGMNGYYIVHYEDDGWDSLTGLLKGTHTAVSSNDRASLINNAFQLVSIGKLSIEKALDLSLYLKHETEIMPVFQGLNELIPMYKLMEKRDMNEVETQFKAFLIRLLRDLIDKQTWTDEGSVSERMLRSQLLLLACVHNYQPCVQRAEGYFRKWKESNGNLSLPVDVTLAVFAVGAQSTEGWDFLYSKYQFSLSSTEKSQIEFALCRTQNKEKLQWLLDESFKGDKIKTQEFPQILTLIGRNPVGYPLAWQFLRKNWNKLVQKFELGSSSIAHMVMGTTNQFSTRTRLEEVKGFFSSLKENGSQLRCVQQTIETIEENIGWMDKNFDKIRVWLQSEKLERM
RAD52 anneal inh = inhibitors of human RAD52 DNA annealing | inhibition, % at 18.7 µM | recombinant RAD52 DNA annealing, FRET fluorescence | 360,000 tested, 0.46% active | AID 651710 | P43351;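 active = every replicate showing at least 50% inhibition; inconclusive = mean inhibition at least 50% but not in every replicate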
Numbers stand for hits; n = inactive; u = inconclusive; x = no result shown; ! = repeats disagree.

SMILES	FGF22 binding	MLL AF4-AF9 inh	DENV2 CPE	ERAP1 inh	RAD52 anneal inh
C[C@H](CO)N1C[C@H](C)[C@@H](CN(C)C(=O)C2CCCCC2)Oc2cc(C#CC(C)(C)O)ccc2S1(=O)=O	n	n	n	n	n
O=C(C[C@H]1CC[C@@H]2[C@H](COC[C@H](O)CN2S(=O)(=O)c2ccc(F)cc2)O1)NCC1CCCCC1	n	28.2	n	n	59.2
N#C[C@H]1[C@@H](c2ccccc2C2=CCCC2)[C@@H](CO)N1C(=O)C1CCOCC1	n	n	35.6	n	n
COc1ccc(NC(=O)Nc2ccc3c(c2)CC(=O)N([C@@H](C)CO)C[C@@H](C)[C@@H](CN(C)S(=O)(=O)c2ccc(F)cc2)O3)cc1	n	n	29.3	n	n
O=C(O)CC1=C(Nc2ccccc2)C(=O)N(c2ccccc2)C1c1ccc(F)cc1 (centres undefined)	43	n	n	n	n
C[C@@H]1CN([C@@H](C)CO)C(=O)c2cccc(NC(=O)Nc3ccc(C(F)(F)F)cc3)c2O[C@H]1CN(C)S(C)(=O)=O	n	n	n	n	n
C[C@H](CO)N1C[C@H](C)[C@@H](CN(C)C(=O)Nc2cccc3ccccc23)OCCCC[C@H](C)Oc2ccc(NS(=O)(=O)c3ccc(Cl)cc3)cc2C1=O	n	n	n	n	n
COC(=O)CCc1cccc(CCC(=O)OC)c1	n	n	46.0	n	n
CCOc1ccc(NC(=O)c2ccc(NCC(=O)N3CCCCCC3)cc2)cc1	n	n	n	n	n
C=CCOc1ccccc1CN1CCC(Cc2ccccc2)CC1	n	n	24	n	n
O=C(Nc1cc(S(=O)(=O)N2CCCCC2)ccc1O)c1ccccc1NS(=O)(=O)c1ccc(F)cc1	1.4!	n	n	n	n
C[C@@H]1CN([C@@H](C)CO)C(=O)c2c(c3ccccc3n2C)-c2ccccc2CO[C@@H]1CN(C)C(=O)c1cc(Cl)cc(Cl)c1	n	n	n	n	n
O=C(CCCOc1ccccc1)N1CCN(S(=O)(=O)c2ccc(Cl)cc2)CC1	n	n	n	n	n
COc1ccc(NC(=O)CCCC(=O)O)cc1Cl	43	n	n	n	n
C=CC[C@@H](CC(=O)N[C@@H](CO)Cc1ccccc1)C(=O)N[C@H](COC(=O)[C@@H](CC=C)Cc1ccc(F)cc1)C(C)(C)C	n	n	n	n	n
CC(=O)NC1=NC(=O)/C(=C/c2cc(C)n(-c3cccc(C(=O)O)c3)c2C)S1	43.1	n	n	n	n
c1ccc(N=C2SCCCS2)cc1	43	n	n	n	n
CC(C)(C)c1ccc(C(=O)NCCC(=O)NC2=NCCS2)cc1	n	29.5	n	n	n
CCOC(=O)c1sc(=NC(=O)c2ccc(C)c(C)c2)n(C)c1C	43	n	n	n	n
CC1(C)c2ccccc2-c2nc3ccccc3cc2C1N1CCOCC1 (centres undefined)	43.2	n	n	n	n
COC(=O)c1cccc(N(C(=O)c2ccco2)C(C(=O)NC2CCCC2)c2ccc(N3CCOCC3)cc2)c1 (centres undefined)	n	n	n	n	n
Cc1noc(C)c1NC(=O)N(C)C[C@@H]1OCCCC[C@@H](C)Oc2ccc(NS(=O)(=O)c3cccs3)cc2C(=O)N([C@H](C)CO)C[C@H]1C	n	n	n	n	n
CC(C)NC(=O)N[C@H]1CC[C@H](CCNC(=O)C2CCC2)O[C@@H]1CO	n	n	n	n	n
COc1ccc2c(c1)NC(C)(C)C=C2C	n	n	n	n	n
CN(C)C(=O)c1cccc(-c2ccccc2[C@@H]2[C@H](C#N)N(C(=O)C3CCCCC3)[C@H]2CO)c1	n	n	73	n	n
SMILES	FGF22 binding	MLL AF4-AF9 inh	DENV2 CPE	ERAP1 inh	RAD52 anneal inh
COc1ccc2c3c([nH]c2c1)[C@@H](CO)N(C(=O)Nc1c(C)noc1C)CC31CCN(CC2CC2)CC1	n	n	n	n	n
C=CCNC(=O)c1cc(-c2ccc3c(c2)OCO3)on1	n	n	n	n	n
Cc1cccc(-c2ccc([C@@H]3[C@@H](CO)N4CCCCN(S(=O)(=O)c5cn(C)cn5)C[C@@H]34)cc2)c1	n	n	n	n	n
COc1cc(/C=C(/C#N)C(=O)NCc2ccccc2)cc(OC)c1OC	n	n	67	n	n
COc1cc(CC(C#N)(CO)c2nc3ccccc3[nH]2)ccc1OC(F)F (centres undefined)	n	n	47	n	n
CCOc1ccccc1N(CC(=O)Nc1ccc(OC)cc1)S(=O)(=O)c1ccccc1	n	n	27.9	n	n
NC(=S)N/N=C/c1cc([N+](=O)[O-])ccc1Cl	n	n	n	n	n
Cc1ccc(CNC(=O)C(CC(C)C)OC(=O)c2ccco2)cc1 (centres undefined)	n	n	30.5	n	n
C=CCN1C(=O)c2ccccc2Sc2ccc(C(=O)NC(C)C)cc21	n	n	n	n	n
O=C(C[C@@H]1C[C@@H]2c3cc(NC(=O)c4ccc5c(c4)OCO5)ccc3O[C@@H]2[C@@H](CO)O1)NCCc1ccccc1	n	n	n	n	n
Cc1ccccc1OCc1n(CC(=O)OC2CC(C)CCC2C(C)C)c2ccccc2[n+]1C (centres undefined)	43.3	n	n	n	n
O=C(c1cccnc1)N1CC2(C1)[C@H](c1ccccc1)[C@@H](CO)N2Cc1cccnc1	x	n	n	n	n
C[C@@H]1CN([C@H](C)CO)C(=O)Cc2cc(NS(=O)(=O)c3cccs3)ccc2O[C@H]1CN(C)S(=O)(=O)c1ccc(F)cc1	n	n	24.3	n	n
Cc1ccc(NC(=S)NC(=O)C2CCCC2)cc1C	n	n	n	n	n
COc1cccc(CNc2nc3cc(-c4cccc(Cl)c4)sc3c(=O)n2C)c1	n	n	u	n	n
O=C(Cc1c(Sc2ccccc2)c2ccccc2n1Cc1ccccc1)NCCO	43	n	n	n	n
COc1cc2c(cc1OC)C[N+](C)(C)CC2	n	n	n	64.5	n
COCCCn1cc(C(=O)c2cc(OC)ccc2OCC(=O)N2CCCCC2C)cc(C#N)c1=O (centres undefined)	n	n	n	n	n
O=c1ccc(-c2ccc(S(=O)(=O)Nc3cccc(Br)c3)o2)n[nH]1	n	n	27.2	n	n
C[C@@H]1CCCCO[C@H](CN(C)C(=O)Nc2ccccc2)[C@H](C)CN([C@H](C)CO)C(=O)c2cc(NS(=O)(=O)c3cn(C)cn3)ccc2O1	n	n	n	n	n
COc1ccc(NC(=O)COC(=O)c2c(C)noc2C)cc1Cl	x	n	39	n	n
CNC(=O)C[C@@H]1CC[C@H]2[C@@H](COc3ccc(NC(=O)c4ccc(OC)cc4)cc3C(=O)N2C)O1	n	n	64	n	n

Screens (PubChem)
